According to the supplement of paper PMC10849652:
Of roughly 8,800 targets only a part is listed; those with a hit were picked by preference. About 0.5% of all pairs of compound and target were hits.

What was measured:
Assay in all cases: log2 fold change, soluble protein after heating vs DMSO (PISA); higher = thermal stabilisation; K562 lysate, 10 uM; active = over 0.2 and 3.5 SD of the protein, either way, in both replicates (recomputed)
alvocidib = compound: CN1CC[C@H](c2c(O)cc(O)c3c(=O)cc(-c4ccccc4Cl)oc23)[C@H](O)C1 [alvocidib]
Summary of the method: (§1)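 K562 pellets were dounce-homogenised in PBS pH 7.4 with 1 mM MgCl2, and the crude extract at 1 mg/mL protein was treated with 10 μM compound for 30 min. Aliquots were heated for 3 min across 48°C-58°C, pooled, and brought to 0.5% NP-40 at 4°C; soluble protein was the supernatant after 21,000xg for 90 min. Soluble protein was quantified by TMTpro 16plex LC-MS/MS with channel sums equalised, and reported as log2 fold change in thermal stability against DMSO controls, with values from duplicates.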

Tubastatin A = compound: CN1CCc2c(c3ccccc3n2Cc2ccc(C(=O)NO)cc2)C1 [Tubastatin A]
Summary of the method: as §1

alisertib = compound: COc1cc(Nc2ncc3c(n2)-c2ccc(Cl)cc2C(c2c(F)cccc2OC)=NC3)ccc1C(=O)O [alisertib]
Summary of the method: as §1

[1] = compound: COc1cc2nc(-c3cc(F)ccc3O)nc(N[C@@H]3CNC[C@H]3C(C)(C)O)c2cc1OC
Summary of the method: as §1

gefitinib = compound: COc1cc2ncnc(Nc3ccc(F)c(Cl)c3)c2cc1OCCCN1CCOCC1 [gefitinib]
Summary of the method: as §1

lapatinib = compound: CS(=O)(=O)CCNCc1ccc(-c2ccc3ncnc(Nc4ccc(OCc5cccc(F)c5)c(Cl)c4)c3c2)o1 [lapatinib]
Summary of the method: as §1

pictilisib = compound: CS(=O)(=O)N1CCN(Cc2cc3nc(-c4cccc5[nH]ncc45)nc(N4CCOCC4)c3s2)CC1 [pictilisib]
Summary of the method: as §1

crizotinib = compound: C[C@@H](Oc1cc(-c2cnn(C3CCNCC3)c2)cnc1N)c1c(Cl)ccc(F)c1Cl [crizotinib]
Summary of the method: as §1

[2] = compound: C[C@H](C1=CC=C(C=C1)C(=O)NC2=C3C=CNC3=NC=C2)N
Summary of the method: as §1

gandotinib = compound: Cc1cc(Nc2cc(CN3CCOCC3)c3nc(C)c(Cc4ccc(Cl)cc4F)n3n2)n[nH]1 [gandotinib]
Summary of the method: as §1

doramapimod = compound: Cc1ccc(-n2nc(C(C)(C)C)cc2NC(=O)Nc2ccc(OCCN3CCOCC3)c3ccccc23)cc1 [doramapimod]
Summary of the method: as §1

bafetinib = compound: Cc1ccc(NC(=O)c2ccc(CN3CC[C@H](N(C)C)C3)c(C(F)(F)F)c2)cc1Nc1nccc(-c2cncnc2)n1 [bafetinib]
Summary of the method: as §1

[3] = compound: Cc1cccc(CC(=O)N2CCc3c2ccc(-c2cn(C)c4ncnc(N)c24)c3F)n1
Summary of the method: as §1

defactinib = compound: CNC(=O)c1ccc(Nc2ncc(C(F)(F)F)c(NCc3nccnc3N(C)S(C)(=O)=O)n2)cc1 [defactinib]
Summary of the method: as §1

encorafenib = compound: COC(=O)N[C@@H](C)CNc1nccc(-c2cn(C(C)C)nc2-c2cc(Cl)cc(NS(C)(=O)=O)c2F)n1 [encorafenib]
Summary of the method: as §1

[4] = compound: COC(=O)[C@H](CCSC)NC(=O)C1=C(C=C(C=C1)NC[C@H](CS)N)C2=CC=CC=C2
Summary of the method: as §1

tozasertib = compound: Cc1cc(Nc2cc(N3CCN(C)CC3)nc(Sc3ccc(NC(=O)C4CC4)cc3)n2)n[nH]1 [tozasertib]
Summary of the method: as §1

[5] = compound: CNC(=O)C1=CC=CC=C1NC2=NC(=NC=C2Cl)NC3=C(C=C(C=C3)N4CCOCC4)OC
Summary of the method: as §1

[6] = compound: CNc1nc(-c2ccc3c(N)n[nH]c3c2)cc(N2C[C@@H](C(=O)NC3CCCCC3)CC[C@H]2C)n1
Summary of the method: as §1

duvelisib = compound: C[C@H](Nc1ncnc2nc[nH]c12)c1cc2cccc(Cl)c2c(=O)n1-c1ccccc1 [duvelisib]
Summary of the method: as §1

Measured: log2 fold change

CSDE1 isoform 3 (UniProt O75534)
UniProt O75534, sequence (O75534 whole entry, looked up): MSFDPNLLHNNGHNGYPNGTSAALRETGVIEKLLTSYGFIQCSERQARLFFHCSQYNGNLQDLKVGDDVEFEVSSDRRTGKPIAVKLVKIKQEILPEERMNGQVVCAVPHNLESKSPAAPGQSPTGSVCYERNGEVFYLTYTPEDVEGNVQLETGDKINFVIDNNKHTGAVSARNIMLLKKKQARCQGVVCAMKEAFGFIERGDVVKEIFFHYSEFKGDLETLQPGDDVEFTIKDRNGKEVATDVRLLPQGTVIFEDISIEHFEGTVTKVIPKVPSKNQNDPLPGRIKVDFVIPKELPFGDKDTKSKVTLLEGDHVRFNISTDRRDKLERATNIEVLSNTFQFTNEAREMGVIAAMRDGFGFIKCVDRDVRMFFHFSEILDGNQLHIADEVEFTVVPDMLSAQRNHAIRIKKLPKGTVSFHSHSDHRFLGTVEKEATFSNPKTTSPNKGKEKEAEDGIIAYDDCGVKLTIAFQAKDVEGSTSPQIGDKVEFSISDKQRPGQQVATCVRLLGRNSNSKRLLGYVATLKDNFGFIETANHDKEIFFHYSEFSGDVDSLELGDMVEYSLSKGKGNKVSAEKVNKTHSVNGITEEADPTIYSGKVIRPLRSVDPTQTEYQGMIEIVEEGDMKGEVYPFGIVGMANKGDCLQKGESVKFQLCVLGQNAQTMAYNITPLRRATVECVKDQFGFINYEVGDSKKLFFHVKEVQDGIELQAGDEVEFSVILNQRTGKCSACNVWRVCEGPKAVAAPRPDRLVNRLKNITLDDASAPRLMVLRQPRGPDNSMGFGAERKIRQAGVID
inactive: alvocidib 0.029 | Tubastatin A -0.014 | alisertib -0.011 | [1] 0.28 | gefitinib -0.09 | lapatinib 0.184 | pictilisib -0.141 | crizotinib -0.179 | [2] 0.139 | gandotinib -0.043 | doramapimod 0.055 | bafetinib 0.126 | [3] -0.058

DESI2 (UniProt Q9BSY9)
UniProt Q9BSY9, sequence (Q9BSY9 whole entry, looked up): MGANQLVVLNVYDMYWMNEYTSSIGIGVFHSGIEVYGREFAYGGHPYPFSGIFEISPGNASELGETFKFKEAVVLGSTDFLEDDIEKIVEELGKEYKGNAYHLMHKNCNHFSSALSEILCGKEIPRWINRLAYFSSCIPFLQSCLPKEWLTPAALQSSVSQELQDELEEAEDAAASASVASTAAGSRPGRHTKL
inactive: alvocidib -0.07 | defactinib 0.016 | encorafenib -0.057 | [4] -0.014 | [2] -0.095 | gandotinib -0.078 | tozasertib -0.095 | [3] 0.316

COL6A3 (UniProt P12111)
inactive: alvocidib 0.045 | Tubastatin A 0.017 | [5] -0.126 | [6] 0.13 | alisertib -0.323 | gefitinib 0.164 | pictilisib -0.019 | crizotinib -0.023 | [2] -0.04 | duvelisib 0.013 | gandotinib -0.036 | doramapimod 0.032 | bafetinib 0.036 | [3] 0.048

CHFR (UniProt Q96EP1)
UniProt Q96EP1, sequence (Q96EP1 whole entry, looked up): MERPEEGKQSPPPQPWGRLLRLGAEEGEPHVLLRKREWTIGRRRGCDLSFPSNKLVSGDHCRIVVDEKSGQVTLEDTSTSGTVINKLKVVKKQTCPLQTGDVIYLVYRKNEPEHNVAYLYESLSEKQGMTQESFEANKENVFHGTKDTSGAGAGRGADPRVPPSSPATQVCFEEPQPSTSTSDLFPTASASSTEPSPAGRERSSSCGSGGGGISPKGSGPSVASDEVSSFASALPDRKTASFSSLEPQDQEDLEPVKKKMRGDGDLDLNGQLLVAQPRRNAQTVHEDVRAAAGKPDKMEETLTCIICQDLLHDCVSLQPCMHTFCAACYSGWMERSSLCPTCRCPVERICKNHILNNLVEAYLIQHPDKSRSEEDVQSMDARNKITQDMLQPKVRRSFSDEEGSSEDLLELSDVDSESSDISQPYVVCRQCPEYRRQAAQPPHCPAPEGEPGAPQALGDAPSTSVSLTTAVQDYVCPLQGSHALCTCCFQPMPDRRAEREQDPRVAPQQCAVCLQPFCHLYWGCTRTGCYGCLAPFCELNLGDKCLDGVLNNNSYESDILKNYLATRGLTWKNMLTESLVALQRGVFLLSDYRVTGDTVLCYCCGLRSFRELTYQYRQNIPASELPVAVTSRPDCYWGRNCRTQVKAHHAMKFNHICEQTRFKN
active: defactinib -0.61
inactive: Tubastatin A -0.052 | [5] 0.004 | [6] -0.032 | encorafenib 0.063 | [4] -0.084 | alisertib 0.033 | [1] 0.008 | gefitinib -0.03 | lapatinib -0.062 | crizotinib -0.051 | duvelisib 0.023 | tozasertib -0.063 | doramapimod -0.012

COL12A1 (UniProt Q99715)
UniProt Q99715, sequence (Q99715 whole entry, looked up): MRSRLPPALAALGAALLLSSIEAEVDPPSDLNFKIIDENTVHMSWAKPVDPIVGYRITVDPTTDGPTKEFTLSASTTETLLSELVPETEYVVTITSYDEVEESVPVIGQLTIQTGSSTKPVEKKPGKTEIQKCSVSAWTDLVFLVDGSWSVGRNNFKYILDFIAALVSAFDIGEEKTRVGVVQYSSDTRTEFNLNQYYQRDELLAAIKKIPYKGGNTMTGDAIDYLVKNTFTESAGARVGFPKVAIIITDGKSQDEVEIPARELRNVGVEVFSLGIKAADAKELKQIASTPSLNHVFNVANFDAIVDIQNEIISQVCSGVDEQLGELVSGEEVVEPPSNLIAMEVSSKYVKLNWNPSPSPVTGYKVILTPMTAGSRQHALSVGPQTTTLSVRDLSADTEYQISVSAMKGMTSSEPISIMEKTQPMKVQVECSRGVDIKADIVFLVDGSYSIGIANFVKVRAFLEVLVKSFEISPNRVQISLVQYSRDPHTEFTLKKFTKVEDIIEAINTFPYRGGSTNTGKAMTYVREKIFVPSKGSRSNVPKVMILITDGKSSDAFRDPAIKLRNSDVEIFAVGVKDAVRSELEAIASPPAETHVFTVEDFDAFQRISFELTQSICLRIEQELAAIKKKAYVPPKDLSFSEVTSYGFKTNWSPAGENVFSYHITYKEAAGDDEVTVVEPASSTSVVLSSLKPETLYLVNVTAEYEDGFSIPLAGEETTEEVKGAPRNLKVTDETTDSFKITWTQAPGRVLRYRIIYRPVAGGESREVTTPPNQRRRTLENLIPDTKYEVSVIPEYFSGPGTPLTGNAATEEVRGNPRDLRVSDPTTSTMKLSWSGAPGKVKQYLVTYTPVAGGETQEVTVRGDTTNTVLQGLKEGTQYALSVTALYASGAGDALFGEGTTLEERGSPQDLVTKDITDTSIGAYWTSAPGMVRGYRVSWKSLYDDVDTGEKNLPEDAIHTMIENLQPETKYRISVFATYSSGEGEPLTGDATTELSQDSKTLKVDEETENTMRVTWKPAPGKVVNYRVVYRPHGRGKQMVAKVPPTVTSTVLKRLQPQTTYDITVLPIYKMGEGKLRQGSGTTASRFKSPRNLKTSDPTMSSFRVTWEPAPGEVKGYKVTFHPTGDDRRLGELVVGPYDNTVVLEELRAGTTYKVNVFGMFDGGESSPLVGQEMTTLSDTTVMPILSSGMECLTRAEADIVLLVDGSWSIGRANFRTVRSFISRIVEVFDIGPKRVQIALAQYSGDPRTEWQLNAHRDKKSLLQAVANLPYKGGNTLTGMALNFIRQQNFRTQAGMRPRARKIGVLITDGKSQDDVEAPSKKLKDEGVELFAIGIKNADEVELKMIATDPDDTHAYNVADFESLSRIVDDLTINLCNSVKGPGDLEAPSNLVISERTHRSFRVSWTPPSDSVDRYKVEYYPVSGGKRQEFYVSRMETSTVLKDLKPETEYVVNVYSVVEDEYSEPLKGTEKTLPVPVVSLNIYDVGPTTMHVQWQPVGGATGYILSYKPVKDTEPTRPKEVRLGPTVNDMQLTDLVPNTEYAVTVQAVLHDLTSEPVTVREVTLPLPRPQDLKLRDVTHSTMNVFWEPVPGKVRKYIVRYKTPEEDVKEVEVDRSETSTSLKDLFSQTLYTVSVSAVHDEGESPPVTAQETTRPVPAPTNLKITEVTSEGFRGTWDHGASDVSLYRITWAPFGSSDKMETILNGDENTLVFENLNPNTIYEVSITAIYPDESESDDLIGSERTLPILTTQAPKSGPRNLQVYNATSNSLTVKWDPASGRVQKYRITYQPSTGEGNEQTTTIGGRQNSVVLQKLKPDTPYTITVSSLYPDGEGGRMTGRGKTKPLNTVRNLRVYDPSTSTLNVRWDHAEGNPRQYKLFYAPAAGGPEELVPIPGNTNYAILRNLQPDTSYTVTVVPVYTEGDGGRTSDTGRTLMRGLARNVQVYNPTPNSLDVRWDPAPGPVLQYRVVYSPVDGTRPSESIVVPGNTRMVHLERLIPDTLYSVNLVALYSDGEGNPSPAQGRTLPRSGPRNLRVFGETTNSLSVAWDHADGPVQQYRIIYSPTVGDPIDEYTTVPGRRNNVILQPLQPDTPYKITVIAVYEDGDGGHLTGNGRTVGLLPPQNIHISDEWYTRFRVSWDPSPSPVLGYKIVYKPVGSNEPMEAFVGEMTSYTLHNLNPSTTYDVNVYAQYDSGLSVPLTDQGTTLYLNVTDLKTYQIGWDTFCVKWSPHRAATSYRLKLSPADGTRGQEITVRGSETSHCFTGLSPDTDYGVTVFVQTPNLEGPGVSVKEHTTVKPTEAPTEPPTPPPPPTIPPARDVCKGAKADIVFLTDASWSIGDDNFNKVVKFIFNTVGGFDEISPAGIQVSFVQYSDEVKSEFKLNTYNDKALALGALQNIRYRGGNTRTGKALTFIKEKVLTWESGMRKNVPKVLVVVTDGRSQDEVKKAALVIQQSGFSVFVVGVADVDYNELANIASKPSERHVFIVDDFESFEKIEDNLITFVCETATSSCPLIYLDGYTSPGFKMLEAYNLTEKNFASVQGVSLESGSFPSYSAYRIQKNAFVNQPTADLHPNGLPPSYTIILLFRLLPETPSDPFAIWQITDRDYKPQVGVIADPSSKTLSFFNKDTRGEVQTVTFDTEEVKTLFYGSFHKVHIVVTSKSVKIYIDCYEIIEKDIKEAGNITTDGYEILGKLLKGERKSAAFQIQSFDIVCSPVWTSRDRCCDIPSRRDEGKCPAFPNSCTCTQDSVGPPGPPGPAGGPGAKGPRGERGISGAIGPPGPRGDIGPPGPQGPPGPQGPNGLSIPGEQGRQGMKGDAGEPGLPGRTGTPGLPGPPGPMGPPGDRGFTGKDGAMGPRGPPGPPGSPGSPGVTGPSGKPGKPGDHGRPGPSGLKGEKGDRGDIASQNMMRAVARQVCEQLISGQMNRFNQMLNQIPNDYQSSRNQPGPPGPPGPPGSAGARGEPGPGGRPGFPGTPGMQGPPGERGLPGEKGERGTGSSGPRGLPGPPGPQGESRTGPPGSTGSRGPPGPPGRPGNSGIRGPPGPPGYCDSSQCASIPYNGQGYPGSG
active: [1] 1.32
inactive: [5] 0.095 | defactinib -0.059 | [6] 0.531 | encorafenib 0.003 | [4] -0.092 | lapatinib -0.117 | crizotinib -0.031 | duvelisib 0.086 | tozasertib -0.021 | doramapimod 0.88

CYP4V2 (UniProt Q6ZWL3)
inactive: Tubastatin A -0.1 | [5] -0.007 | [6] 0.045 | [1] -0.066 | lapatinib 0.049 | crizotinib 0.12 | duvelisib 0.031 | doramapimod 0.027 | bafetinib 0.177
active: pictilisib -0.441

CSNK2A1, A0A2R8Y4D6
inactive: [1] 0.06 | lapatinib -0.132
